Molecular target: ATP6V0A4
Test: pooled miR-30 sensor sort-seq; sequence = guide strand
Conditions: shRNA
Note: reference of the scale not given here.

In order of falling sensor-assay potency score (higher = more potent):
1. TTTCGTCACAGGATCCTCCAGA  0.303
2. TCTTTGAACTGAACCAATCCGA  0.235
3. TTCTAGAACAGTCTCCAGGGTA  -0.117
4. TTGTTCTGGAACTCAACCCAGT  -0.422
5. ATCTTCTTGATTTTCTGCCTGA  -0.439
6. TTTTTCTAGAACAGTCTCCAGG  -0.591
7. TTCTGCACCTTGATGAGCCAGG  -0.64
8. ATAGGCATCAACAATATTCTGG  -0.65
9. TTCCTGTAACTCTCCTTCCAGT  -0.817
10. TTGTGACAAACACATCTCCTCG  -1.11

Molecular target: ATP7B
Test: as above
Conditions: shRNA

In order of rising sensor-assay potency score (higher = more potent):
1. TAGCACTTGAGCTGCAGGGATG  -1.64
2. TTTCATCTCGTGGTCTGTCATA  -1.47
3. TGACTGGACATATCCAGGGAGC  -1.47
4. TCATCGTCTGCTGCAGCGCTGT  -1.45
5. TTGACATCTGAGCCTCTTCCAC  -1.39
6. TAGCTCTGGCTGTCTTCCGGTT  -1.3
7. TGTCTGTCCTTTCATCTCGTGG  -1.22
8. TAGAGTCCAAGACAAAGCCCAT  -1.12
9. TGACTCGCCTCTCACCTTCTAC  -1.09
10. TATCTTGTGCGCCATCTCCAGG  -1.02
11. TTGTCAAACATCACAGTCTTTA  -0.992
12. AATGCTAGCCACCACATCCAGC  -0.992
13. TTATCTTGTGCGCCATCTCCAG  -0.947
14. ATAGCGTCACTGACATCGCTAG  -0.788
15. TGTCCTGCTCAGCTTGTGGTGA  -0.618
16. TTGGGGTTCTTTGACATCTGAG  -0.597
17. AAACATCACAGTCTTTATCTTG  -0.586
18. TTTTTGGTCCTGATGAAACTGT  -0.518
19. TCTCGTGGTCTGTCATAGCGTC  -0.487
20. TATAGCACTTGAGCTGCAGGGA  -0.435
21. TTCAGGAGCAGAGACCACTTGT  -0.382
22. AACATCACAGTCTTTATCTTGT  -0.258
23. TTCCTCTTTACAGTATTTGGTG  -0.123
24. TTTGTTGATGCCAACCTGGGTG  -0.00244

Molecular target: ATP8A2
Test: as above
Conditions: shRNA

In order of rising sensor-assay potency score (higher = more potent):
1. TTGTGTTGAAGCCTTCGCCATT  -1.44
2. TTGTCTCCTGTCAACACCCATA  -1.33
3. TTCCTGACTAACAGCTCCGTGT  -0.616
4. TAATACATATCTGTGTCCCAGT  -0.374
5. TCAATGTTCTTCAACAGCCTGG  -0.00859
6. TTGTATAAGATGATGAACGTCA  2.4e-06

— the OligoGym collection
